The list is not random: actives were taken first. Their share in the collection is about 8.5%.
JMJD2E inh – inhibitors of human JMJD2E histone demethylase; B2RXH2; JMJD2E catalytic domain, FDH-coupled NADH fluorescence (FDH is formaldehyde dehydrogenase); Potency, µM (series often up to 57.1 µM), for the others: at the highest dose activity change, negative = inhibition, most hits filed as inhibitors; actives 1.6% (n = 230,000); AID 2147; active = well fitted inhibition curve with a large enough effect, not every such curve was filed as active; inconclusive = small, poorly fitted or top-dose-only effect, or another doubt; inactive = no such curve, though single readings can be large or run the other way;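 also: potency is read from the fitted curve at half-maximal effect; 0% = wells with enzyme and -100% = buffer wells without enzyme; nearly all actives have a fitted effect of over 50% in size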
Target sequence (B2RXH2 1-337 limits assumed): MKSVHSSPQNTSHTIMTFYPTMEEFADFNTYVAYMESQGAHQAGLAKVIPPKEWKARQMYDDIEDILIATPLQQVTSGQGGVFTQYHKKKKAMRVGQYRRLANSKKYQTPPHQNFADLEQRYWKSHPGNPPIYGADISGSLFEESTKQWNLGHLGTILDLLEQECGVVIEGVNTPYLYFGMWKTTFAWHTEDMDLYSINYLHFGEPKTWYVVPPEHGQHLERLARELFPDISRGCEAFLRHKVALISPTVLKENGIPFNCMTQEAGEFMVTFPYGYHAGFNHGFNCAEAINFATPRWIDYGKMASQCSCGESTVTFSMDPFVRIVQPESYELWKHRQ
NPSR antagonist – antagonists of human neuropeptide S receptor cAMP signaling; CHO-NPSR cells, cAMP TR-FRET, antagonist mode; Potency, µM (top dose mostly 38.3 µM), without a hit: at the highest dose activity change, negative = inhibition, usual class: inhibitors; actives 1% (n = 220,000); also: potency is read from the fitted curve at half-maximal effect; nearly all actives have a fitted effect of over 50% in size
Sfp inh – blocks B. subtilis Sfp PPTase activity; Q9F4F7; Biochemical Sfp PPTase activity, qHTS; Potency, µM, for the others: largest response in the series, negative = inhibition, most hits filed as inhibitors; actives 3.5% (n = 310,000);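 also: the enzyme is Sfp with the accession as filed and its product quenches rhodamine fluorescence; potency is read from the fitted curve at half-maximal effect; 0% = enzyme reaction without inhibitor and -100% = no enzyme wells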
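Buffer: 50 mM Hepes-Na pH 7.6, 10 mM MgCl2, 0.01% Nonidet P-40, 0.01% BSA. Enzyme 15 nM, pre-exposed to compound 15 min; substrates then added and fluorescence change tracked over 30 min.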
GoLoco inh red – inhibitors of human Gai1-RGS12 GoLoco interaction (red fluorophore); P63096; Gai1:RGS12 GoLoco peptide FP, rhodamine, 10 min; Potency, µM (top dose mostly 61.6 µM), for the others: at the highest dose activity, negative = inhibition, hits mostly inhibitors; actives 0.44% (n = 230,000); AID 880; active = well fitted inhibition curve with a large enough effect, not every such curve was filed as active; inactive = no such curve, though single readings can be large or run the other way; also: potency is read from the fitted curve at half-maximal effect; nearly all actives have a fitted effect of over 30% in size
Coupling enz – counter-screen for Giardia aldolase inhibitors: coupling enzyme system | actives 0.67% (n = 290,000) | activity change, negative = inhibition, % at 58.2 µM, hits read low | coupling enzyme system counterscreen, AmpLite Red fluorescence; in the data active = activity change below about -30%
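Counterscreen of the coupled detection system alone, without aldolase: glyceraldehyde-3-phosphate coupling enzymes plus AmpLite Red readout. Compounds at 57.5 uM final, 10 min RT preincubation, 20 min RT reaction, fluorescence 525/598 nm.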
ALDH1A1 inh – blocks purified human ALDH1A1 activity; Potency, µM (titrated, usually from 75.3 µM), inactives show at the top dose activity, negative = inhibition, hits mostly inhibitors; actives 7.3% (n = 220,000); Purified ALDH1A1, NADH fluorescence, propionaldehyde substrate; P00352; active = well fitted inhibition curve with a large enough effect, not every such curve was filed as active; inconclusive = small, poorly fitted or top-dose-only effect, or another doubt; inactive = no such curve, though single readings can be large or run the other way;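 also: potency is read from the fitted curve at half-maximal effect; plate controls were no enzyme wells and a reference inhibitor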
The depositor's hits bear a star; ? = inconclusive; . = no result shown; [ ] = remark or other dose. Unless noted, calls follow the shape of the dose curve; as a rule, active = well fitted curve in the direction sought with a large enough effect; inconclusive = small, poorly fitted or top-dose-only effect, or another doubt; inactive = no such curve, though single readings can be large; an effect the other way counts as inactive or inconclusive. Unless noted, % is scaled to controls: 0 for no effect and ±100 for the full control effect.

SMILES	JMJD2E inh	NPSR antagonist	Sfp inh	GoLoco inh red	Coupling enz	ALDH1A1 inh
COc1ccc(OCC(=O)O/N=C(\N)Cc2cccs2)cc1	0%	8%	-8%	-3%	-2	-10%
C(=N\Nc1ccc(-n2ccnc2)nn1)/c1ccccc1	-6%	6%[46.1 µM]	89µM*	-5%	-4	15%
COc1ccc(CC(=O)Nc2ccc(N3CCOCC3)cc2)cc1S(=O)(=O)N1CCOCC1	12%	6%	-11%	17%	-2	.
Cc1oc(C)c2c(=O)ccc3c(c12)OC(N)=C(C#N)C3c1ccc(F)cc1 (stereo not given)	?	-14%[46.1 µM]	?	196%	-43*	14µM*
O=C(/C(=N\Nc1ccccc1)Sc1nnnn1-c1ccccc1)c1ccccc1	-7%	0%	1%	4%	6	1.4µM*
ClC1(Cl)CC1Cn1c(C2CC2)nc2ccccc21 (stereo not given)	1%	20%	21%	10%	-4	10µM*
COCCn1c(-c2cccs2)csc1=Nc1cccnc1	?	-20%	?	-2%	-2	?
O=C(COC(=O)c1ccccc1Br)NCCN1C(=O)CSC1=O	-3%	7%	8%	-2%	3	14µM*
CCC(CNc1cc(OC)cc2cccnc12)NC1CCCCC1 (stereo not given)	16%	23%	45µM*	28µM*	-29	?
Cc1c(CN2CCC(CO)(CCOc3ccccc3)CC2)c(=O)n(-c2ccccc2)n1C	-20%	-25%	4%	17%	0	9%
Cc1[nH][nH]c(=O)c1C(c1ccc(-c2ccc(C(=O)O)cc2)o1)c1c(C)[nH][nH]c1=O	?	9%	-88%	-15%	-63*	?
CNC(=S)N/N=C(\C)c1cccc([N+](=O)[O-])c1	-6%	-19%	56µM*	16%	2	13µM*
Nc1ncc([N+](=O)[O-])c(N2CCCCCC2)n1	.	.	5%	.	0	.
CCC(=O)Nc1sc(Cc2ccc3c(c2)OCO3)c(C)c1C(N)=O	-4%	-27%	40µM*	6%	1	.
COc1ccc(Cc2nn3c(-c4ccccc4Br)nnc3s2)cc1	-17%	?	-26%	3%	-4	?
CC1(C)SC2C(NC(=O)C(NC(=O)N3CCNC3=O)c3ccccc3)C(=O)N2C1C(=O)O (stereo not given)	-7%	.	11%	0%	4	-4%
C=CCS/C(N)=N\N=C\c1cc(Br)cc([N+](=O)[O-])c1O	-2%	29%	11%	5%	0	7.1µM*
O=C(CSc1nc2scc(-c3ccccc3)c2c(=O)[nH]1)N1CCCCC1	-1%	-39%	-9%	58%	4	1.8µM*
CC1CC(C)CN(S(=O)(=O)c2ccc(C(=O)N3CCOCC3)cc2)C1 (stereo not given)	.	.	8%	.	.	.
COc1cccc(C(NC(=O)c2ccccc2F)NC(=O)c2ccccc2F)c1	-2%	-13%[46.1 µM]	?	.	2	?
CCn1cc(C(=O)NCCc2ccccc2)c(=O)c2cc(S(=O)(=O)N3CCCC3)ccc21	7%	-49%	-17%	8%	-4	32µM*
COc1cccc(/C=C2/SC(=O)N(C)C2=O)c1OCc1ccc(C(=O)O)cc1	-3%	55%	-2%	7%	21	?
COc1ccc(OC)c(S(=O)(=O)Nc2ccc(O)c(Sc3ncn[nH]3)c2)c1	-8%	-5%[46.1 µM]	35µM*	-23%	-4	7%
O=C(O)CNC(=O)/C=C/c1ccc(Cl)cc1Cl	-1%	7%	3%	6%	6	-5%
COc1ccccc1NC(=O)CSc1nnc(-c2ccc(NC(C)=O)cc2)n1C	-1%	-5%[46.1 µM]	-20%	-13%	3	-5%
COc1cccc(NC(=S)NNC(=O)C(C)n2nc(C)c([N+](=O)[O-])c2C)c1 (stereo not given)	12%	-12%[46.1 µM]	21%	8%	-1	0%

Compound activity as filed in PubChem BioAssay.
